Screening data deposited in PubChem by Johns Hopkins Ion Channel Center.
In the library only some 2.4% were active in any assay of this set; here they are far more common.
CHT allo act – allosterically activates the human high affinity choline transporter | B-score at 10 µM | Q9GZV3 | actives 0.49% (n = 310,000) | CHT-expressing cells, membrane potential dye, choline EC20; stronger effect = higher value; LV-AA mutant CHT in HEK293 cells;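 active = initial fluorescence not abnormally high and integrated response B-score, plate-corrected, over 3 SD above library mean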
Target sequence (Q9GZV3 whole entry, looked up): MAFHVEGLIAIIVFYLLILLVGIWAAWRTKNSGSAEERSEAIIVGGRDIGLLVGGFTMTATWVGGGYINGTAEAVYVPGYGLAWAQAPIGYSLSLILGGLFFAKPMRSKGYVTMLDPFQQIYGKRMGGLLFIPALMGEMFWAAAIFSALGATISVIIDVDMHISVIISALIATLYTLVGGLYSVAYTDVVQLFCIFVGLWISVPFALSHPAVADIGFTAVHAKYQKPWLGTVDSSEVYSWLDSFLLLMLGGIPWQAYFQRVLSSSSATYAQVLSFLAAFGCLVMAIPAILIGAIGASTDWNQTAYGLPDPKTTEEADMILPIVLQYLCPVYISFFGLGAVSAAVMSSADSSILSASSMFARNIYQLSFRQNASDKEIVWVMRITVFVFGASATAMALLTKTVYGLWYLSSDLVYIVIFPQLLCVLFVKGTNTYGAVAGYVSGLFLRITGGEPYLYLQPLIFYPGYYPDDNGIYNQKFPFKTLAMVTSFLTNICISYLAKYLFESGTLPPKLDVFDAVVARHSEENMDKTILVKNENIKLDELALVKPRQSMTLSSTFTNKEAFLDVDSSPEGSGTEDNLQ
TMEM16A act – activators or potentiators of mouse TMEM16A chloride channel; actives 0.3% (n = 340,000); HEK293 TMEM16A/YFP-H148Q/I152L, iodide quench fluorescence; stronger effect = lower value; B-score at 10 µM;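 active = fluorescence-ratio B-score plate-corrected deviation score at least 3 library SD below zero, with starting fluorescence score within 5 deviations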;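 also: channel opened by trigger with iodide after compound preincubation; score built on the fluorescence ratio of max minus min over baseline; more negative score means more quench and so TMEM16A activation or potentiation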
CHT block – inhibitors of human choline transporter CHT; B-score at 10 µM; actives 0.86% (n = 310,000); AID 488975; CHT-expressing cells, membrane potential dye, choline response; stronger effect = lower value; Q9GZV3;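 active = B-score over 3 SD under the library average, and starting fluorescence ratio not unusually high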;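 also: choline stimulus applied at its EC90 after an EC20 pre-addition; B-score computed on integrated fluorescence ratio after choline addition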
ANO1 block – mouse TMEM16A channel inhibition, primary screen; Q8BHY3; HEK293 TMEM16A/YFP iodide influx fluorescence, ionomycin; normalized B-score (activity score, 25-100; higher = stronger inhibition) at 10 µM; actives 1.2% (n = 310,000);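 active = ratio plate-corrected score three or more library SD toward inhibition, starting fluorescence score within five deviations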;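 also: score derived from kinetic fluorescence span divided by baseline fluorescence per well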
CHT activ conf – human CHT activation, confirmatory screen; shares compounds with CHT allo act; CHT-expressing cells, membrane potential dye fluorescence (FDSS); % of choline EC20–EC90 response window; HEK293 expressing CHT LV-AA mutant; choline added at its EC20; activation, % at 10 µM; actives 91% (n = 2,500); AID 504833;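 active = primary screen active, with duplicate mean activation above negative control mean plus 3 SD, cut at about 11% in these data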
HEK293 MP dye – CHT activator counter-screen hit in parental HEK293 cells; shares compounds with CHT allo act; ratio readout change at 10 µM, hits read low; membrane potential dye fluorescence (FDSS); measured after EC20 choline addition; actives 62% (n = 2,500);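 active = duplicate-averaged ratio beyond 3 SD from buffer wells, up or down, though filed actives are nearly all decreases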
* marks the source's active call; other numbers are inactive results; i = inactive; nt = no result shown.

SMILES | CHT allo act | TMEM16A act | CHT block | ANO1 block | CHT activ conf | HEK293 MP dye
CC(=O)Nc1ccc(SCC(=O)N(CCC#N)c2ccc(C)cc2)cc1 | i | i | i | i | nt | nt
COc1ccc(-n2c(=S)[nH]c3cc(C(=O)NCc4ccco4)ccc3c2=O)cc1OC | i | i | i | i | nt | nt
Cc1ccc(SCc2nc3ccccc3[nH]2)cc1 | i | i | i | i | nt | nt
COc1ccccc1NC(=O)C12CCC(C)(C(=O)C1)C2(C)C (configuration not stated) | i | i | i | i | nt | nt
CCCCc1nc2cc(Cl)ccc2o1 | i | i | i | i | nt | nt
CC12CCC(C)(c3nc4ccccc4nc31)C2(C)C | i | i | i | i | nt | nt
CC(C)(C)OC(=O)N[C@@H](Cc1ccccc1)c1nnc(S(=O)(=O)Cc2ccccc2)o1 | i | nt | i | i | nt | nt
Cc1cc[n+]2c3c(cccc13)CCC2 | 10.9* | i | i | i | 88.6* | -85.4*
CC(C)Oc1cccc(C(=O)Nc2ncn[nH]2)c1 | i | i | i | i | nt | nt
CN(C)CCCN(C(=O)c1ccc(S(=O)(=O)N(C)Cc2ccccc2)cc1)c1nc2c(F)cccc2s1 | i | i | i | i | nt | nt
O=C(COc1ccc([N+](=O)[O-])cc1)Nc1ccncc1 | i | i | i | i | 44.5* | -48.2*
Cc1cc(=O)n2c3ccccc3n(CC(O)CN3CCCCC3)c2c1C#N (configuration not stated) | 7.28* | i | i | i | 26.9* | -43.6*
COCCNc1cc(C)nc2c3c(C)cc(C)nc3nn12 | i | i | i | i | 55.2* | -64.5*
Cc1cc(NC(=O)c2ccc3c(c2)C(=O)N(Cc2cccnc2)C3=O)no1 | i | i | i | i | 25.6* | -27.4*
CCC(C(=O)NC1CCCC1)n1c2ccccc2c2nc(=O)cc(C)n21 (configuration not stated) | nt | i | nt | nt | nt | nt
CCCN(CCC)CCCNC(=S)Nc1ccc2nc(N3CCN(C)CC3)cc(C)c2c1 | i | i | i | i | 52.0* | -26.7*
CCC(C)(C)n1nnnc1C(C(C)C)N1CCSCC1 (configuration not stated) | i | i | i | i | 0.7 | i
O=C(Cn1c(-c2ccccc2)c[n+]2ccsc12)c1ccccc1 | i | i | i | i | nt | nt
Cc1cccc(N2C(=S)NC3c4ccccc4OC2(C)C3C(=O)N(C)C)c1 (configuration not stated) | i | i | i | i | nt | nt
O=C(ONC1=NCCCCC1)c1ccc(Cl)cc1 | i | i | i | i | nt | nt
Cc1ccccc1C(=O)NCC(c1ccco1)N1CCc2ccccc2C1 (configuration not stated) | i | i | i | i | -1.3 | i
O=C(COC(=O)c1cccc(S(=O)(=O)N2CCN(c3ccccc3)CC2)c1)NCC1CCCO1 (configuration not stated) | i | i | i | i | nt | nt
CC(C)(C)C(=O)Nc1nc(-c2ccccc2)ns1 | i | i | i | i | nt | nt
Cn1c(=O)n(C)c2cc([N+](=O)[O-])c(N3CCN(C(=O)c4cccc(F)c4)CC3)cc21 | i | i | i | i | 26.0* | -39.3*
COC(=O)Cn1c(C(F)(F)F)nc2ccccc21 | i | i | i | i | nt | nt
SMILES | CHT allo act | TMEM16A act | CHT block | ANO1 block | CHT activ conf | HEK293 MP dye
CCOC(=O)C(C(=O)NCc1ccc(F)cc1)c1ncc(C(F)(F)F)cc1Cl (configuration not stated) | i | i | i | i | nt | nt
CC(C)(C)n1nnnc1C(c1ccc(C#N)cc1)N1CCCC2(CCCCC2)C1 (configuration not stated) | i | i | i | i | 51.5* | i
O=C(O)CCc1nn2cnc3sc4c(c3c2nc1=O)CCCC4 | i | i | i | i | 54.3* | -42.6*
COc1cc2[nH]c(=O)c(C(=O)NCc3ccccc3Cl)c(O)c2cc1OC | i | i | i | i | nt | nt
CC1(c2ccccc2)NC(=O)N(CC(=O)Nc2ccc3c(c2)OCO3)C1=O (configuration not stated) | i | i | i | i | nt | nt
CCOc1cc2c(C#N)c(N3CCNCC3)nc(N)c2c(N)n1 | 6.47* | i | i | i | 44.8* | -52.6*
COc1ccc(OC)c(S(=O)(=O)N2CCC(C(=O)N3CCN(c4ccc(F)cc4)CC3)CC2)c1 | i | i | i | i | nt | nt
Cc1noc(C)c1COC(=O)c1cc(F)c(F)cc1Cl | i | i | i | i | nt | nt
O=C(CNC1=NCCC1)c1ccc(Cl)cc1 | i | i | i | i | 29.7* | -25.5*
Cc1ccc(C(=O)N2CCN(c3ccccc3)CC2)cc1S(=O)(=O)N1CCOCC1 | i | i | i | i | nt | nt
COC(=O)c1ccc(N2CCN(C)CC2)c(NC(=O)c2cccs2)c1 | 6.69* | i | i | i | 33.0* | -71.3*
Nc1nc(N2CCN(C(=O)c3ccco3)CC2)nc2ccccc12 | 6.44* | i | i | i | 57.0* | -57.9*
CC(C)C(CCNCc1ccccn1)c1ccc(Cl)cc1 (configuration not stated) | 6.66* | i | i | i | 16.7* | i
CCN1C(=NCC2CC2)N[C@@H](c2cccc(C(F)(F)F)c2)C(C(=O)OC)=C1C | 10.8* | i | i | i | 25.3* | i
CCn1cc(C(=O)OCC(=O)N(C)C2CCS(=O)(=O)C2)c(=O)c2ccc(C)nc21 (configuration not stated) | 8.64* | i | i | i | 54.2* | -62.2*
Nc1c2c(nc3c1CCC3)CCCC2 | 12.4* | nt | i | i | 44.5* | -70*
Nc1nc(Nc2ccccc2)nc2ccccc12 | i | i | i | i | 36.5* | -65.8*
C[C@H]1COC(=O)[C@H](Cc2ccc(F)cc2)C/C=C\C[C@H](CC(=O)NCCO)C(=O)N1 | nt | i | nt | nt | nt | nt
NNC(=O)c1ccc(COc2ccc3c(c2)CCC3)cc1 | i | i | i | i | nt | nt
O=C(NCc1cccnc1)Nc1ccc(Cl)cc1Cl | i | i | i | i | nt | nt
